Laboratory results taken from paper PMC6212790, “How bacterial xenogeneic silencer rok distinguishes foreign from self DNA in its resident genome”.
Over roughly 33,000 sequences, “e-score” has its median near -0.038; the highest 2% begin near 0.33. What follows is part of a selection rich in the highest values, with near analogues and random picks from the rest.

These sequences were tested against T1, GST-Rok-C97-191 (Bacillus subtilis subsp. subtilis str. …, UniProt O34857 97-191) (assay: protein binding microarray; Rok is a gene silencer of Bacillus subtilis; high values mean tight binding). Conditions: protein: recombinant; tags: GST (pTH5325, pDEST15-Magic modified); dsDNA, one strand shown.
T1 sequence: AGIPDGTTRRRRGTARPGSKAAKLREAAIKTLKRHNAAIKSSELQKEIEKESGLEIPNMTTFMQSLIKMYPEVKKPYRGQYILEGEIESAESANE
How it was run: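 Each has a 25-mer constant primer and a 35-mer variable part from a de Bruijn sequence of order 10, covering every non-palindromic 8-mer at least 32 times (palindromic 16). Preference for each 8-mer is given as a rank-based, unitless enrichment score (E-score). Its range runs from 0.5 (most favored) to −0.5 (most disfavored).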

| Sequence | binding signal [E-score] |
| --- | --- |
| TGTACAAA | 0.355 |
| ACCTAAAA | 0.295 |
| GCTAGTAC | 0.184 |
| AGCTATTA | 0.315 |
| AATTTAAT | 0.321 |
| ACATACGC | -0.0272 |
| AGGTCACA | -0.186 |
| CAGCAATA | 0.203 |
| AAGCCTCA | -0.158 |
| CTAATCTA | 0.348 |
| AGAAAACA | 0.0817 |
| ATACACAT | 0.214 |
| AATAATAC | 0.335 |
| ATAGATTC | 0.34 |
| ATCTTAGG | -0.016 |
| ATTAACTA | 0.367 |
| AATATTCC | 0.106 |
| AAGATGAG | 0.0366 |
| GGCGGTAC | -0.0765 |
| TAAATCGA | 0.0722 |
| TGACTAAA | 0.0396 |
| ATCTACTC | 0.206 |
| ATAGAAAA | 0.267 |
| CCAGGTCA | -0.0861 |

| Sequence | binding signal [E-score] |
| --- | --- |
| AAGTGGTC | -0.168 |
| AATATTAA | 0.285 |
| GTCCTAGA | -0.199 |
| ATAAACGG | 0.19 |
| GACATATA | 0.307 |
| AATAGATG | 0.267 |
| AGAGGTAA | 0.149 |
| ATACCATA | 0.267 |
| ACTAACTG | 0.16 |
| ATACCACG | 0.0833 |
| ATATACCC | 0.127 |
| AGTCTATC | -0.0937 |
| CATGCCCC | -0.186 |
| GGAATGCA | -0.0343 |
| GAATAGTA | 0.325 |
| AGTTCTAG | 0.236 |
| CATAGATA | 0.297 |
| AACTAAAG | -0.0536 |
| CGCATGAC | -0.0389 |
| GATAACGA | 0.0698 |
| AGTAATTA | 0.376 |
| ACACGTGT | 0.00499 |
| CATTTACA | 0.277 |
| CATATTTA | 0.282 |

| Sequence | binding signal [E-score] |
| --- | --- |
| ATTAGTTA | 0.336 |
| GTTTAGTA | 0.31 |
| TAAAAAAA | 0.328 |
| ATATAGGG | -0.00212 |
| ACTAGTTG | 0.313 |
| AATCTATA | 0.4 |
| CTAGTTCC | 0.262 |
| CATTCATA | 0.181 |
| ATGCCCTA | -0.00598 |
| AGAATGCA | 0.038 |
| ATTAACTG | 0.214 |
| ACTGGGCT | -0.135 |
| AATTGGTA | 0.331 |
| GATAGATA | 0.347 |
| ACCTACTC | 0.0493 |
| AAAACTAT | 0.415 |
| ACATCGAG | 0.0748 |
| AGGGCACA | -0.171 |
| CTTTCTTC | 0.0829 |
| CAATGTTA | 0.195 |
| CCACTATC | 0.0612 |
| GCTACATA | 0.315 |
| GGCTTGAA | -0.105 |
| AGTACAAT | 0.269 |

| Sequence | binding signal [E-score] |
| --- | --- |
| GCTACTAA | 0.229 |
| GATATCCA | 0.0457 |
| ATATTAAC | 0.296 |
| CGTCATAC | 0.0184 |
| CACGATCA | -0.0988 |
| CTTACGGC | -0.196 |
| GTTTTATA | 0.122 |
| ATAGGGAC | -0.176 |
| GGCTAGAA | -0.162 |
| GTACTAAA | 0.329 |
| GGCATTCA | -0.0675 |
| ATATATCC | 0.268 |
| ATTATCTG | 0.203 |
| CTAGTACC | 0.244 |
| GTTTTGCA | 0.0567 |
| GCGGGAGA | -0.111 |
| ATATACTG | 0.365 |
| TAACTACA | 0.423 |
| CTATCTTC | 0.105 |
| CCGACTAG | 0.0252 |
| CTTTCTAC | 0.447 |
| ATTACTGC | 0.11 |
| ATAGTTGA | 0.215 |
| AGCGGTAG | 0.33 |

| Sequence | binding signal [E-score] |
| --- | --- |
| TCAGAGCA | -0.143 |
| CGATTATC | 0.0925 |
| AATAATAG | 0.405 |
| AGTCAAAG | -0.141 |
| CACCGATA | 0.152 |
| AGAATTTC | 0.255 |
| CATAATAA | 0.281 |
| ATAGTACG | 0.248 |
| AAATAGCC | 0.0812 |
| CTTTCTAA | 0.1 |
| CTACTTCA | 0.207 |
| CTACTAGA | 0.293 |
| AACTAATA | 0.288 |
| CTACTAAC | 0.223 |
| CCTGTCAG | -0.131 |
| TAATAATA | 0.424 |
| GGAGTAGA | 0.102 |
| ATACTACC | 0.379 |
| GCAATTAC | 0.13 |
| ACACAACT | 0.0324 |
| AAAACCGA | 0.0507 |
| CAAAACAA | -0.0275 |
| TCGACTAA | 0.0796 |
| ATAATTAA | 0.298 |

| Sequence | binding signal [E-score] |
| --- | --- |
| ACGTAGAT | 0.219 |
| AGGGAAAC | -0.0931 |
| TACTGGCA | 0.0047 |
| TCAGCCCA | -0.191 |
| CGACTATA | 0.122 |
| TACAGTCA | 0.144 |
| TATAAAAA | 0.244 |
| CTAATTAC | 0.382 |
| ATATATAG | 0.379 |
| AGTACTAT | 0.367 |
| AACTACGG | 0.19 |
| AAATAGAT | 0.343 |
| GAATATAC | 0.293 |
| AGATTCGA | 0.104 |
| CAAAGTAC | -0.0306 |
| AGAAAATA | 0.342 |
| ACTAGAAC | 0.255 |
| ACAAACCG | -0.027 |
| TACTGTAA | 0.323 |
| GTACTGTA | 0.219 |
| AGTGCACT | 0.024 |
| GAGTACAA | 0.136 |
| TAGACCCA | 0.00211 |
| GTACAAAC | 0.304 |

| Sequence | binding signal [E-score] |
| --- | --- |
| ATTATACG | 0.388 |
| AGTAATCG | 0.0918 |
| CAAATCTC | 0.0537 |
| GTAACTAA | 0.353 |
| CACAAGTA | 0.205 |
| GCAAACAA | -0.173 |
| ATGACCTG | -0.0486 |
| AAAGCGAG | -0.169 |
| TGACTACA | 0.031 |
| CTACTACC | 0.363 |
| GTACCATA | 0.362 |
| ATGACGTA | -0.0485 |
| CGTTTCGA | -0.111 |
| AAATTATG | 0.224 |
| GTCATCAA | -0.132 |
| CATTGGTA | 0.279 |
| ATATAAAC | 0.33 |
| CGACCACA | -0.0849 |
| GCAAACTA | 0.385 |
| TAGCAGAA | 0.073 |
| CGTACAAA | 0.236 |
| AGTTACAA | 0.163 |
| GCAATTTA | 0.257 |
